Assay results: ChEMBL document CHEMBL3988442, “University of Dundee, Small-Polar-MMV Screening Library” (2021)

Target: AMP-activated protein kinase, AMPK (Homo sapiens) (UniProt P54646+O43741+P54619+Q9UGJ0+Q9Y478+Q13131+Q9UGI9)
Experiment: AMP-dependent Kinase enzyme assay. An in vitro enzyme assay that detects ADP turnover that is directly proportional to AMPK activity. This uses naive AMPK that is activated during the assay with MK-8722
Type: functional
Set-up: scale not given: direction of the effect not stated beside the values
Details: 30 µM

Row | SMILES | Percent Effect [%]
1 | Cc1ccccc1N1CCCN(C(=O)CCc2nncn2C)CC1 | -4.54
2 | Cc1cccc2nc(CN3CCC(N4CCN(C)C4=O)CC3)cn12 | 6.81
3 | Cc1noc(C)c1CC(=O)N1CCCC(Cn2ccnc2C)C1 (stereo not given) | -4.07
4 | O=C(CN1CCC(c2nnc(C(F)(F)F)o2)CC1)NCc1ccccc1 | 0.729
5 | O=C(Cn1cnc2ccsc2c1=O)c1ccc2c(c1)OCCO2 | -4.28
6 | CS(=O)(=O)Cc1noc(CN(Cc2ccco2)c2ccccc2)n1 | 3.02
7 | Cn1c(CO)nnc1SCc1c(F)cccc1Br | 2.62
8 | COc1ccc(S(=O)(=O)C2CCN(C(=O)c3cc(C)cs3)CC2)cc1 | 2.13
9 | Cn1ncc2c(N[C@@H]3C[C@@H]4CC[C@H]3C4)nc(-c3ccncc3)nc21 | 12.7
10 | CCS(=O)(=O)NCC(=O)N1CCC(c2cc3ccccc3[nH]2)CC1 | 6.95
11 | CN1CCN(CC2(O)CCCN(S(=O)(=O)c3cn[nH]c3)CC2)CC1 (stereo not given) | 13
12 | C[C@@H]1CN(c2ccc(Cl)cn2)CC[C@@]1(O)C1CCOCC1 | 5.56
13 | CNC(=O)CCOC(=O)c1cccc(-n2cccn2)c1 | 7.17
14 | CCCC(=O)NCCc1cc(NC)nc(-c2ccccn2)n1 | -2.74
15 | Cc1cc(CC(C)NC(=O)c2n[nH]c3c2CCC3)n[nH]1 (stereo not given) | 3.64
16 | Cc1cc(C[S+]([O-])Cc2ccccc2F)no1 (stereo not given) | 13.9
17 | O=C(NCc1cccnc1-n1cncn1)c1cc(Cl)ccn1 | -11.1
18 | CCN(CC(=O)N(C)C)C(=O)c1ccc(-c2nc(C)cs2)cc1 | 8.68
19 | COc1ccc(OCc2nc3cc4c(cc3c(=O)o2)OCCCO4)cc1 | -6.13
20 | Cc1cc(C)nc(N2CCCC(C)(c3[nH]ncc3C(=O)N(C)C)C2)n1 (stereo not given) | 4.6
